Laboratory results reported in PubChem BioAssay (Tox21).
“And” between values parts separate entries of the source, which are not always exact repeats. Equal values may be shown once. A number with no mark means an inactive call. Records with an inconclusive call do not appear. Where a call stands in place of a potency, no number is given. The source made the active and inactive calls. Unless noted, calls follow the shape of the dose curve; as a rule, active = well fitted curve in the direction sought with a large enough effect in the repeat runs; inconclusive = weak or mixed curves; inactive = no such curve, though single readings can be large; an effect the other way counts as inactive or inconclusive.

Columns and labels:
[1] = qHTS assay for small molecule agonists of the p53 signaling pathway (AID 651631; calls by dose curve; also: nearly all actives have a fitted effect of over 15% in size; also: potency is read from the fitted curve at half-maximal effect)
In short: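 Testing took place in human colorectal HCT-116 cells with stable p53RE-driven beta-lactamase. After 16 h of compound exposure at 37 °C, a FRET substrate was added and fluorescence recorded 2 h later.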

[2] = qHTS assay for small molecule agonists of the p53 signaling pathway - cell viability (AID 651633; calls by dose curve; also: nearly all actives have a fitted effect of over 30% in size; also: potency is read from the fitted curve at half-maximal effect)
In short: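 p53RE-bla cells, seeded at 4,000 per well and rested 5 h at 37 C/5% CO2, received compounds in DMSO for 16 h at 37 C. CellTiter-Glo was then added, and luminescence was read after 30 min at room temperature to gauge cytotoxicity.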

[3] = qHTS assay for small molecules that induce genotoxicity in human embryonic kidney cells expressing luciferase-tagged ATAD5 - cell viability (AID 651634; calls by dose curve; also: nearly all actives have a fitted effect of over 25% in size; also: potency is read from the fitted curve at half-maximal effect)
In short: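 Cytotoxicity counterscreen in HEK293T cells bearing an ATAD5-luciferase reporter: live-cell protease activity measured by CellTiter-Fluor fluorescence after 15.5 hr compound exposure.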

[4] = qHTS assay for small molecule disruptors of the mitochondrial membrane potential - cell viability (AID 720634; calls by dose curve; also: nearly all actives have a fitted effect of over 20% in size; also: potency is read from the fitted curve at half-maximal effect)
In short: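 After overnight attachment at 37 C, HepG2 cells received compound or DMSO vehicle for 1 hr. Viability is then taken from ATP-driven luminescence following a 30 min room-temperature CellTiter-Glo step.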

[5] = qHTS assay to test for compound auto fluorescence at 590 nm (red) in HepG2 cells (AID 720674)
In short: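 Rose Bengal sodium served as the red fluorophore standard. HepG2 monolayers (overnight attachment, MEM with 10% FBS) were exposed to test compounds for 1 hr at 37 C and read at Ex 540/Em 590 nm.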

[6] = qHTS assay to test for compound auto fluorescence at 535 nm (green) in HepG2 cells (AID 720675)
[7] = qHTS assay to test for compound auto fluorescence at 460 nm (blue) in HEK293 cells (AID 720678)
In short: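 HEK293, 2,000 cells/well, 10% dialyzed FBS; attach 4-5 hr 37C; pin compound or DMSO; o/n 37C/5% CO2; fluorescence 405/460 nm; triamterene-equivalent units.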

[8] = qHTS assay to test for compound auto fluorescence at 590 nm (red) in HEK293 cells (AID 720679)
In short: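 Intensity at 540nm excitation and 590nm emission is reported as Rose Bengal sodium-equivalent autofluorescence. Measurements followed overnight exposure (37C, 5% CO2) of HEK293 cells, 2,000 per well, to 23 nL compound.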

[9] = qHTS assay to test for compound auto fluorescence at 535 nm (green) in HEK293 cells (AID 720680)
[10] = qHTS assay to test for compound auto fluorescence at 460 nm (blue) in HEK293 cell free culture (AID 720681)
In short: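 Test compounds were pinned into cell-free culture medium (DMEM with 10% FBS) and fluorescence was read directly at Ex/Em 405/460 nm. Signals were expressed as fluorescence equivalents of triamterene, with DMSO vehicle as control.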

[11] = qHTS assay to test for compound auto fluorescence at 535 nm (green) in HEK293 cell free culture (AID 720682)
In short: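 DMEM + 10% FBS, cell-free; cpd or DMSO pinned in; Ex485/Em535 read; output as fluorescein-equivalent signal.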

[12] = qHTS assay to test for compound auto fluorescence at 590 nm (red) in HEK293 cell free culture (AID 720683)
In short: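 Tox21 10K library compounds were pinned into cell-free DMEM with 10% FBS and fluorescence was read at excitation 540 nm. Activity is expressed as Rose Bengal sodium equivalency.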

[13] = qHTS assay to test for compound auto fluorescence at 590 nm (red) in HepG2 cell free culture (AID 720684)
In short: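 Red fluorescence (540 nm excitation, 590 nm emission) was measured after compound transfer into cell-free MEM supplemented with 10% FBS. Values are equivalencies against Rose Bengal sodium.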

[14] = qHTS assay to test for compound auto fluorescence at 460 nm (blue) in HepG2 cell free culture (AID 720685)
In short: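 Compound (23 nL) or DMSO pinned into cell-free MEM with 10% FBS; blue fluorescence read at 405/460 nm excitation/emission, expressed as auto-fluorescence equivalency to triamterene.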

[15] = qHTS assay to test for compound auto fluorescence at 535 nm (green) in HepG2 cell free culture (AID 720686)
[16] = qHTS assay to test for compound auto fluorescence at 460 nm (blue) in HepG2 cells (AID 720687)
In short: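 Cells (2,000/well in MEM with 10% FBS) attached overnight at 37 C, then were exposed to compound or DMSO for 1 hr at 37 C, 5% CO2. Fluorescence read at Ex/Em 405/460 nm, expressed as triamterene-equivalent signal.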

[17] = qHTS assay for small molecule disruptors of the mitochondrial membrane potential (AID 720635); also: potency is read from the fitted curve at half-maximal effect
In short: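 HepG2 cells (2,000/well) attached overnight at 37C, then took compound for 1 hr at 37C, 5% CO2. Mito-MPS dye was added for 30 min; fluorescence was read at 490/535 nm (monomers) and 540/590 nm (aggregates).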

[18] = biological target: Glucocorticoid receptor (Homo sapiens) (UniProt P04150); assay: qHTS assay to identify small molecule agonists of the glucocorticoid receptor (GR) signaling pathway (AID 720691; active = well fitted activation curve with a large enough effect in the signal ratio in the repeat runs, not every such curve was filed as active; the % refers to the signal ratio); settings: GR-bla HeLa, beta-lactamase reporter ratio, 18 h; activation: at 62.4 µM (top of the series)
Chain of Glucocorticoid receptor (Homo sapiens) (P04150 whole entry, looked up): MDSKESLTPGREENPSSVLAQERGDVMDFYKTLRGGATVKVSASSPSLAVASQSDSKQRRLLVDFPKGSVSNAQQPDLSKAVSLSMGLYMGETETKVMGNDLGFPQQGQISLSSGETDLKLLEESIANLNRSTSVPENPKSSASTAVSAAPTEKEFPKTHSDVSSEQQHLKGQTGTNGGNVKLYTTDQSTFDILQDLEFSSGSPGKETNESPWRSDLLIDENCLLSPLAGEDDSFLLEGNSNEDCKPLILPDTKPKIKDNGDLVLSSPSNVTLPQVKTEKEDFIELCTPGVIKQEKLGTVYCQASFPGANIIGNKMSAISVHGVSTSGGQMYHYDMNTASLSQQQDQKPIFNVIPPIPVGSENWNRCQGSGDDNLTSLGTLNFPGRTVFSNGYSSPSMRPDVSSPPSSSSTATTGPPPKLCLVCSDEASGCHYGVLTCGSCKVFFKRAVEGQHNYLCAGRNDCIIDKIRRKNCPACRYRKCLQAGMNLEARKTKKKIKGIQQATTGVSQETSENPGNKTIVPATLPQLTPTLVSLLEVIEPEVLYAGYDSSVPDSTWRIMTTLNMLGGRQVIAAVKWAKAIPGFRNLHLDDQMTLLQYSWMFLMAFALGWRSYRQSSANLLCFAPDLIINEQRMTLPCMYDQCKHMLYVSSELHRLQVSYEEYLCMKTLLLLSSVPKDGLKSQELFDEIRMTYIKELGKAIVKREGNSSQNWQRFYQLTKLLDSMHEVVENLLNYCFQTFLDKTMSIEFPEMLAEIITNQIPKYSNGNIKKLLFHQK
In short: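 Agonist mode in a HeLa line carrying a GRE-controlled beta-lactamase reporter. Compounds act for 18 h at 37 C before a 2 h room-temperature FRET substrate step and fluorescence reading.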

[19] = biological target: Glucocorticoid receptor (Homo sapiens) (UniProt P04150); assay: qHTS assay to identify small molecule antagonists of the glucocorticoid receptor (GR) signaling pathway (AID 720692; active = well fitted inhibition curve with a large enough effect in the signal ratio in the repeat runs, not every such curve was filed as active; the % refers to the signal ratio; also: potency is read from the fitted curve at half-maximal effect)
In short: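 Cells plated, rested 4 h at 37 C/5% CO2; compounds in DMSO pin-transferred; dexamethasone added to 5 nM final; 18 h at 37 C; B/G FRET substrate added, 2 h room temperature; fluorescence measured.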

[20] = qHTS assay for small molecules that induce genotoxicity in human embryonic kidney cells expressing luciferase-tagged ATAD5 (AID 651632); also: nearly all actives have a fitted effect of over 15% in size; also: potency is read from the fitted curve at half-maximal effect
In short: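 Increased luciferase signal from ATAD5-tagged reporter cells indicates DNA-damage-driven ATAD5 induction. HEK293T cells are treated for 16 hr at 37C before detection with Amplite.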

Structure (SMILES)	Potency [1]	Potency [2]	Potency [3]	Potency [4]	outcome [5]	Potency [6]	Potency [7]	outcome [8]	outcome [9]	Potency [10]	outcome [11]	outcome [12]	outcome [13]	Potency [14]	Potency [15]	Potency [16]	Potency [17]	Potency [18]	Potency [19]	Potency [20]
NC[C@H]1O[C@H](O[C@H]2[C@H](O)[C@@H](O[C@H]3O[C@H](CO)[C@@H](O)[C@H](N)[C@H]3O)[C@H](N)C[C@@H]2N)[C@H](N)C[C@@H]1O	inactive	inactive	inactive	inactive	inactive	inactive	inactive	inactive	inactive	inactive	inactive	inactive	inactive	inactive	inactive	inactive	–	–	–	–
COC(=O)[C@H]1[C@H]2C[C@H]3c4[nH]c5ccccc5c4CCN3C[C@H]2CC[C@@H]1O	inactive	inactive	inactive	inactive	inactive	inactive	inactive	inactive	–	inactive	inactive	inactive	inactive	–	inactive	inactive	inactive	–	–	–
CNC(=O)OCc1cccc(COC(=O)NC)n1	inactive	inactive	inactive	inactive	inactive	inactive	inactive	inactive	inactive	inactive	inactive	inactive	inactive	inactive	inactive	inactive	inactive	inactive	inactive	–
CCCC(=O)c1cc(O)c(O)cc1O	68.6 µM (active)	inactive	30.6 µM (active)	–	inactive	inactive	inactive	inactive	inactive	inactive	inactive	inactive	inactive	inactive	inactive	inactive	–	inactive	–	–
CC(C)(S)C(=O)N[C@@H](CS)C(=O)O	inactive	inactive	inactive	inactive	inactive	inactive	inactive	inactive	inactive	inactive	inactive	inactive	inactive	inactive	inactive	–	inactive	inactive	inactive	–
SC1CCCCC1	–	inactive	inactive	inactive	inactive	inactive	inactive	inactive	–	inactive	inactive	inactive	inactive	inactive	inactive	–	50.5 µM (active)	inactive	–	inactive
C=C1C(CCl)(CCl)C2(Cl)C(Cl)C(Cl)C1(Cl)C2(Cl)Cl (stereo unspecified)	–	10.6 µM (active) and 60.4 µM (active)	–	inactive	inactive	inactive	–	inactive	inactive	inactive	inactive	inactive	inactive	inactive	inactive	inactive	3.76 µM (active) and 4.28 µM (active)	–	–	inactive
CCCCCCCCCCCCCCCCC(C(=O)O)C(O)(CC(=O)O)C(=O)O (stereo unspecified)	–	29.8 µM (active)	inactive	inactive	inactive	inactive	inactive	inactive	inactive	inactive	inactive	inactive	inactive	inactive	inactive	inactive	–	–	–	inactive
N[C@@H](Cc1ccc(O)c(O)c1)C(=O)O	–	inactive	inactive	inactive	inactive	inactive	inactive	inactive	inactive	inactive	inactive	inactive	inactive	inactive	inactive	inactive	–	inactive	–	inactive
CCSCC	–	inactive	inactive	inactive	inactive	inactive	inactive	inactive	inactive	inactive	inactive	inactive	inactive	inactive	inactive	inactive	–	inactive	inactive	inactive
CC(C)c1ccc2sc3ccccc3c(=O)c2c1	–	inactive	inactive	34.4 µM (active)	inactive	inactive	–	inactive	inactive	–	inactive	–	inactive	–	inactive	–	48.6 µM (active)	inactive	inactive	4.33 µM (active)
CC(=O)N[C@@H](C=O)[C@H](O)[C@H](O)[C@@H](O)CO	–	inactive	inactive	inactive	inactive	inactive	inactive	inactive	inactive	inactive	inactive	inactive	inactive	inactive	inactive	inactive	–	–	–	inactive
CN1CC[C@H](c2c(O)cc(O)c3c(=O)cc(-c4ccccc4Cl)oc23)[C@H](O)C1	–	inactive	inactive	inactive	inactive	inactive	inactive	inactive	–	inactive	inactive	–	inactive	inactive	inactive	–	–	–	0.674 µM (active)	inactive
N#Cc1nc(Cl)c(Cl)c(Cl)c1Cl	–	10.9 µM (active)	4.86 µM (active)	inactive	inactive	inactive	inactive	inactive	inactive	inactive	inactive	inactive	inactive	inactive	inactive	–	–	–	1.23 µM (active)	4.86 µM (active)
